Screening results (PubChem)
Integrin act MD = qHTS for Activators of Integrin-Mediated Alleviation for Muscular Dystrophy. alpha7betagal myoblasts, beta-gal FDG fluorescence, 48 h. Potency, µM (series often up to 38.3 µM), for inactives: at the top dose activation, usual class: activators. hit rate 0.064% among 350,000. AID 624291, 2012;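 also: potency is read from the fitted curve at half-maximal effect; 100% = response of the positive control SU9516; nearly all actives have a fitted effect of over 60% in size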
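alpha7betagal+/- myoblasts (passage 13, 250/well) treated 48 h at 37C with compounds at 1:260 dilution of DMSO stock. Lysed, then beta-galactosidase activity read as FDG fluorescence (ex 480/em 540) after 30 min, with pre-read for autofluorescence.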
RORgamma inh = qHTS for inhibitors of ROR gamma transcriptional activity. Nuclear receptor ROR-gamma (Mus musculus), P51450. Drosophila S2 Gal4-RORgamma UAS-luciferase reporter, 20 h. Potency, µM (series often up to 53.6 µM), without a hit: at the top dose activity change, negative = inhibition, hits mostly inhibitors. hit rate 5.4% among 310,000. AID 2551, 2010; also: potency is read from the fitted curve at half-maximal effect; % is scaled to controls: 0 for no effect and ±100 for the full control effect; nearly all actives have a fitted effect of over 60% in size
Target sequence (P51450 whole entry, looked up, the tested form may be a part): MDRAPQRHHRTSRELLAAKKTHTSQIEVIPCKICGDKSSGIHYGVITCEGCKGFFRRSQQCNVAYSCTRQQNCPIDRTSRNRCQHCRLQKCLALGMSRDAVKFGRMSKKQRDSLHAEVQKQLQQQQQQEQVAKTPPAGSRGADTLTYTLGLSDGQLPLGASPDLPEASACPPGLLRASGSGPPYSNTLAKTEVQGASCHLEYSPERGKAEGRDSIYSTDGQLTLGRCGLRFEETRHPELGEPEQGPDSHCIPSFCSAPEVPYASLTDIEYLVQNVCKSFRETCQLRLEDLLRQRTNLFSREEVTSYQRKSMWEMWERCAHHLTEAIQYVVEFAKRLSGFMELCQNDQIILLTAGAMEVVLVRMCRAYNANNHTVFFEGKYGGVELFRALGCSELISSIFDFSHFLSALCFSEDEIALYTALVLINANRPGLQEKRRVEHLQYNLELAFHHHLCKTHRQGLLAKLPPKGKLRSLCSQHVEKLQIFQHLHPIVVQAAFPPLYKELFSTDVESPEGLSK
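ROR gamma transcriptional activity was tracked as Gal4-UAS luciferase output in stably transfected Drosophila Schneider cells, with compound added 1 hr before 700 uM copper sulfate induction and a 20 hr ambient-temperature incubation.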
ERG Ets-DNA blk = qHTS for Small Molecule Inhibitors of the ERG Ets/DNA interaction; fluorescence polarization, His-ERG Ets domain / labelled DNA; hit rate 0.028% among 370,000; Potency, µM (series often up to 76.9 µM), without a hit: at the highest dose FP activity, negative = inhibition, usual class: inhibitors; AID 624246, 2012; Transcriptional regulator ERG (Homo sapiens), P11308; active = well fitted inhibition curve with a large enough effect in the polarisation, with a control signal flat; inconclusive = small, poorly fitted or top-dose-only effect, or effect the other way, or a change in a side signal; inactive = no such curve, though single readings can be large or run the other way; the % refers to the polarisation;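 also: polarization taken with two DNA probes labelled with fluorescein and Texas red; potency is read from the fitted curve at half-maximal effect; % of control where 0% means no effect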
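His-tagged ERG Ets domain (1 uM in the protein solution; 300mM KCl, 50mM Tris-HCl, 1mM EDTA, 1mM DTT, pH 7.5) received compound, then a probe mix of 5 nM fluorescein-DNA and 100nM Texas-615-DNA. Fluorescence polarization was read for both dyes.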
Gal4-VP16 FLuc = VP16 counterscreen qHTS for inhibitors of ROR gamma transcriptional activity | Drosophila S2 Gal4-VP16 UAS-luciferase, luminescence, 20 h | Potency, µM (titrated, usually from 53.6 µM), for inactives: at the highest dose activity, negative = inhibition, actives largely listed as inhibitors | hit rate 3.5% among 310,000;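 also: Gal4-VP16 expression switched on by copper sulfate through the metallothionein promoter; potency is read from the fitted curve at half-maximal effect; % is scaled to controls: 0 for no effect and ±100 for the full control effect; nearly all actives have a fitted effect of over 50% in size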
Giardia killer = Small Molecules that selectively kill Giardia lamblia: qHTS | Giardia lamblia trophozoite viability | activity change, % at 7.66 µM, hits read low | hit rate 0.15% among 340,000 | AID 540267, 2011; in the data active = activity change below about -80%; inconclusive = between about -30% and that limit;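 also: parasites exposed to compound for two days anaerobically before the ATP read; % is scaled to controls: 0 for no effect and ±100 for the full control effect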
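Trophozoites 100 cells/well + cpd; 48 hrs, 37 deg C, anaerobic. ATPLite 1-Step added, 15-30 min RT, luminescence read (ATP-based viability).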
* = called active by the depositor; u = inconclusive; x = no result given; [ ] = another dose, or the depositor's remark. This excerpt belongs to a sample that is enriched for hits. Unless noted, calls follow the shape of the dose curve; as a rule, active = well fitted curve in the direction sought with a large enough effect; inconclusive = small, poorly fitted or top-dose-only effect, or another doubt; inactive = no such curve, though single readings can be large; an effect the other way counts as inactive or inconclusive.

SMILES | Integrin act MD | RORgamma inh | ERG Ets-DNA blk | Gal4-VP16 FLuc | Giardia killer
Cc1ccc(S(=O)(=O)N2CCN(c3nc(-c4ccc(CN5CCOCC5)s4)nc4ccccc34)CC2)cc1 | x | x | x | x | -6.7
O=C(Nc1nnc(-c2ccccc2)o1)c1cccc(N2C(=O)CCC2=O)c1 | 19.8% | 2.51µM* | -2.5% | 4.47µM* | 1.8
Cc1oc2c(Cl)c(Cl)c(O)c(CN(C)C)c2c1C(=O)c1ccc(Cl)cc1 | u | 1.9% | 0.3% | 2.1% | -1.3
CCCCCCCCCCOC(=O)Cn1c(COc2ccc(OC)cc2)[n+](C)c2ccccc21 | -57.9% | u | -5.8% | 6.31µM* | 8.4
O=C(NC(=S)N1CCOCC1)C12CC3CCC(CC(C3)C1)C2 | 1.1% | 4.47µM* | x | 6.31µM* | 13.1
CC(C)C(=O)NC(c1ccccc1)c1cc([N+](=O)[O-])c2cccnc2c1O (centres undefined) | 9.4% | 6.31µM* | -1.4% | u | -12.9
C/C(=N\NC(=O)c1ccccc1[N+](=O)[O-])c1c(O)cc(C)oc1=O | u | 3.16µM* | 3.5% | 6.31µM* | 16.0
COc1ccc(CCN(Cc2ccccn2)C(=S)Nc2ccccc2Cl)cc1OC | -5.2% | 10µM* | -0.7% | u | -2.0
CCOc1ccc2nc(NC(=O)c3cnccn3)sc2c1 | 8.3% | 1.58µM* | 4.0% | u | u
O=C(CNC(=O)c1ccccc1)N/N=C/c1cc(Br)ccc1O | -14.2% | 2.51µM* | 10.5% | 7.08µM* | -12.3
c1ccc(-c2ccc(-c3nccc4ccccc34)[nH]2)cc1 | x | 5.01µM* | x | 10µM* | x
Cc1ccc(-c2cc(-c3ccccc3Cl)[nH]n2)c(O)c1 | 13.1% | u | -0.4% | u | 6.4
CCCCCn1c(=N)c(S(=O)(=O)c2ccc(C)cc2)cc2c(=O)n3cc(C)ccc3nc21 | x | x | 5.0% | x | x
Cc1onc(-c2c(Cl)cccc2Cl)c1C(=O)N/N=C(\N)COc1ccc(Cl)cc1 | -27.2% | 0.447µM* | -2.4% | 0.501µM* | -7.1
O=c1[nH]c(N/N=C/c2ccccc2)nc2ccccc12 | 9.1%[7.66 µM] | -27.0% | -8.2% | u | 0.5
CCN1CNC(=S)N(c2cccc(C)c2C)C1 | -3.2% | 11.2µM* | -7.1% | u | 0.2
S=c1[nH]nc(CCc2ccccc2)n1-c1ccccc1 | 13.3% | 5.62µM* | x | 11.2µM* | -18.3
CC1CCCN(S(=O)(=O)c2ccc(NC(=O)CNC3CCCC3)cc2)C1 (centres undefined) | -2.5% | 12.5% | 2.6% | 7.1% | 18.5
COc1ccc(/C=C/C(=O)N2CC(C)OC(C)C2)cc1OC (centres undefined) | -56.2% | -10.4% | -10.7% | 1.6% | -5.0
O=C(NC(=S)Nc1ccccc1)c1csnn1 | 1.1% | 5.62µM* | x | u | 3.4
COc1cc2c3nnc(-c4ccc(F)cc4)c-3cn(Cc3cccc(C)c3)c2cc1OC | 21.9% | u | -3.9% | 10µM* | 1.1
CCOc1ccc(NC(=S)NC23CN4CN(CN(C4)C2)C3)cc1 | -27.5% | -28.5% | -1.5% | -7.0% | 0.3
CCn1c(NCc2cccc(Cl)c2)nc2ccccc21 | x | x | 5.1% | x | x
COc1ccc(-c2noc(CN(Cc3nccn3C)C(C)C)n2)cc1 | 4.5% | u | -7.5% | -7.1% | 5.6
CC(NC(=O)COC(=O)c1cc(NS(=O)(=O)c2ccc(Cl)c([N+](=O)[O-])c2)ccc1O)C1CC2CCC1C2 (centres undefined) | -29.6% | u | x | 11.2µM* | 8.6
SMILES | Integrin act MD | RORgamma inh | ERG Ets-DNA blk | Gal4-VP16 FLuc | Giardia killer
CCCCOc1ccc([N+](=O)[O-])cc1C(=O)O | 5.6% | 0.2% | -1.9% | -5.2% | 26.7
CC(=O)N1CCc2c(sc3c2c(=O)n(CCc2ccccc2)c(=O)n3Cc2ccccc2C)C1 | x | x | 0.6% | x | x
Nc1sc(-c2ccccc2)cc1-c1n[nH]c(=S)n1C1CCCCC1 | 3.7% | 2.24µM* | -5.4% | u | -21.5
Cn1c(=O)c2c(nc(N3CCOCC3)n2Cc2cccc(Br)c2)n(C)c1=O | x | x | -13.5% | x | x
Cc1ccc(OCCNC(=O)c2cncc(Br)c2)cc1C | 25.6% | 18.6% | -1.0% | -2.3% | 5.2
O=C1OCCC1Sc1nc2ccccc2c(=O)n1Cc1ccc(F)cc1 (centres undefined) | 1.4% | 3.98µM* | -3.3% | 8.91µM* | 19.9
CCN(CC)c1ccc(/C=N/NC(=O)Nc2nonc2N)cc1 | 17.2% | 7.08µM* | -8.5% | -99.1% | 13.6
COC(=O)NC(CC(C)=O)c1ccc2c(c1)OCO2 (centres undefined) | x | 21.7%[10 µM] | x | -7.1%[10 µM] | x
Cc1ccccc1-n1nnnc1Sc1nnnn1-c1ccccc1 | -61.1% | u | -5.5% | u | 3.2
CCOc1ccccc1CN1CCNC(=O)C1CC(=O)NC1CCCCC1 (centres undefined) | -1.6% | -8.5% | 11.1% | 0.7% | 8.4
COC(=O)C(Cc1ccccc1)NC(=S)NC(=O)c1ccccc1 (centres undefined) | -8.2% | 3.16µM* | -0.4% | u | -13.9
O=C(CNC(=O)c1ccco1)N/N=C/c1cc(Br)ccc1O | -1.0% | 8.91µM* | 3.2% | 11.2µM* | 20.8
COc1ccc(N=C2S/C(=C\c3ccc(OCC(=O)O)cc3)C(=O)N2CCc2c[nH]c3ccccc23)cc1 | -27.6% | 1.7% | 2.8% | 6.0%[10 µM] | 4.7
Cc1[nH]n(-c2cccc3ccccc23)c(=O)c1/C=N/NC(=O)c1cccc([N+](=O)[O-])c1 | -1.4% | 2.82µM* | 7.6% | 3.55µM* | 10.0
Cc1ccc(NC(=S)N/N=C/c2c(C)nn(-c3ccccc3)c2N2CCCC2)cc1 | -10.8% | u | -4.4% | 0.1µM* | -7.2
Fc1ccc(NC(=S)NCc2ccccn2)cc1 | -14.7% | 10µM* | -6.3% | u | 0.2
COc1ccc(C(=O)NC2=NCCS2)cc1 | 8.5% | -18.1% | 7.5% | -2.2% | -15.2
S=c1nc(-c2ccccc2)[nH]c2ccccc12 | 0.0% | 0.794µM* | 21.5% | 7.08µM* | 0.0
Cc1c(Cl)cccc1NC(=S)NNc1ncc(C(F)(F)F)cc1Cl | -0.5% | 15.8µM* | 2.0% | u | -9.6
COc1ccc(CN(C(=O)Cn2nnc(-c3ccc(C)o3)n2)C(C(=O)NCC2CCCO2)c2ccco2)cc1 (centres undefined) | 2.2% | 5.01µM* | -0.6% | 7.08µM* | -13.2
O=C(COc1cccc2cccnc12)Nc1nccs1 | 8.7% | u | -5.5% | 17.8µM* | -3.3
CCCS(=O)(=O)N1CCCC(C(=O)c2cccc(Cl)c2)C1 (centres undefined) | 6.31µM* | 16.3% | 0.7% | -22.0% | 7.4
CCn1c2ccccc2c2cc(CN3CCN(Cc4ccc(Br)cc4)CC3)ccc21 | x | x | 4.8% | x | x
C/C(=N\NC(=O)c1cccnc1)c1c(O)cc(C)oc1=O | -6.8% | -44.4% | -13.1% | 2.1% | 8.2
